# Test results from the supplement of paper PMC8728848.
# The entries come from a sample that favours the strongest signals as a whole.
# Tests used:
# Assay in all cases: glycan array binding signal (z-score within array); higher = stronger binding
# Conditions in all cases: glycan notation: IUPAC condensed, linker removed
# [1] = target: Fuc(a1-2)Gal(b1-3)GlcNAc(b1-3)GalNAc
# In short: (§1)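 Glycan array binding is given as a within-array Z-score, which can be read as non-binding when negative. The arrays, 3228 of them, came from the Consortium for Functional Glycomics database and were retained only where the protein sequence was available. Z-scores were averaged across arrays of the same protein sequence at different concentrations or buffers and across linkers.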
# [2] = target: Fuc(a1-2)Gal(b1-3)GlcNAc(b1-3)[Fuc(a1-2)Gal(b1-3)GlcNAc(b1-6)]GalNAc
# In short: as §1
# [3] = target: Fuc(a1-2)Gal(b1-4)GlcNAc(b1-2)[Fuc(a1-2)Gal(b1-4)GlcNAc(b1-4)]Man(a1-3)[Fuc(a1-2)Gal(b1-4)GlcNAc(b1-2)Man(a1-6)]Man(b1-4)GlcNAc(b1-4)GlcNAc
# In short: as §1
# [4] = target: Fuc(a1-2)Gal(b1-4)[Fuc(a1-3)]GlcNAc(b1-2)[Fuc(a1-2)Gal(b1-4)[Fuc(a1-3)]GlcNAc(b1-4)]Man(a1-3)[Fuc(a1-2)Gal(b1-4)[Fuc(a1-3)]GlcNAc(b1-2)Man(a1-6)]Man(b1-4)GlcNAc(b1-4)GlcNAc
# In short: as §1
# [5] = target: Fuc(a1-2)[Gal(a1-3)]Gal(b1-3)GlcNAc(b1-2)Man(a1-3)[Fuc(a1-2)[Gal(a1-3)]Gal(b1-3)GlcNAc(b1-2)Man(a1-6)]Man(b1-4)GlcNAc(b1-4)GlcNAc
# In short: as §1
# [6] = target: Fuc(a1-2)[Gal(a1-3)]Gal(b1-4)Glc
# In short: as §1
# [7] = target: Fuc(a1-2)[Gal(a1-3)]Gal(b1-4)GlcNAc(b1-2)Man
# In short: as §1
# [8] = target: Fuc(a1-2)[Gal(a1-3)]Gal(b1-4)GlcNAc(b1-2)Man(a1-3)[Fuc(a1-2)[Gal(a1-3)]Gal(b1-4)GlcNAc(b1-2)Man(a1-6)]Man(b1-4)GlcNAc(b1-4)GlcNAc
# In short: as §1
# [9] = target: Fuc(a1-2)[GalNAc(a1-3)]Gal(b1-3)GlcNAc(b1-2)Man(a1-3)[Fuc(a1-2)[GalNAc(a1-3)]Gal(b1-3)GlcNAc(b1-2)Man(a1-6)]Man(b1-4)GlcNAc(b1-4)GlcNAc
# In short: as §1
# [10] = target: Fuc(a1-2)[GalNAc(a1-3)]Gal(b1-4)GlcNAc(b1-2)Man(a1-3)[Fuc(a1-2)[GalNAc(a1-3)]Gal(b1-4)GlcNAc(b1-2)Man(a1-6)]Man(b1-4)GlcNAc(b1-4)GlcNAc
# In short: as §1
# [11] = target: Fuc(a1-2)[GalNAc(a1-3)]Gal(b1-4)[Fuc(a1-3)]GlcNAc
# In short: as §1
# [12] = target: Fuc(a1-2)[GalNAc(a1-3)]Gal(b1-4)[Fuc(a1-3)]GlcNAc(b1-3)GalNAc
# In short: as §1
# Fuc(a1-3)GlcNAc = target: Fuc(a1-3)GlcNAc
# In short: as §1
# [13] = target: Fuc(a1-3)[Gal(b1-4)]GlcNAc6S
# In short: as §1
# Fuc(a1-4)GlcNAc = target: Fuc(a1-4)GlcNAc
# In short: as §1
# Fuc(b1-3)GlcNAc = target: Fuc(b1-3)GlcNAc
# In short: as §1
# Gal(a1-3)Gal = target: Gal(a1-3)Gal
# In short: as §1
# [14] = target: Gal(a1-3)Gal(b1-3)GlcNAc(b1-2)Man(a1-3)[Gal(a1-3)Gal(b1-3)GlcNAc(b1-2)Man(a1-6)]Man(b1-4)GlcNAc(b1-4)GlcNAc
# In short: as §1
# [15] = target: Gal(a1-3)Gal(b1-3)[Fuc(a1-4)]GlcNAc(b1-2)Man(a1-3)[Gal(a1-3)Gal(b1-3)[Fuc(a1-4)]GlcNAc(b1-2)Man(a1-6)]Man(b1-4)GlcNAc(b1-4)GlcNAc
# In short: as §1
# Gal(a1-3)Gal(b1-4)GlcNAc = target: Gal(a1-3)Gal(b1-4)GlcNAc
# In short: as §1
# Gal(a1-4)Gal(b1-4)Glc = target: Gal(a1-4)Gal(b1-4)Glc
# In short: as §1
# Gal(b1-3)GalNAc = target: Gal(b1-3)GalNAc
# In short: as §1
# [16] = target: Gal(b1-3)GlcNAc(b1-2)Man(a1-3)[Gal(b1-3)GlcNAc(b1-2)Man(a1-6)]Man(b1-4)GlcNAc(b1-4)[Fuc(a1-6)]GlcNAc
# In short: as §1
# [17] = target: Gal(b1-3)GlcNAc(b1-3)Gal(b1-4)GlcNAc(b1-3)Gal(b1-4)GlcNAc(b1-2)[Gal(b1-3)GlcNAc(b1-3)Gal(b1-4)GlcNAc(b1-3)Gal(b1-4)GlcNAc(b1-6)]Man(a1-6)[Gal(b1-3)GlcNAc(b1-3)Gal(b1-4)GlcNAc(b1-3)Gal(b1-4)GlcNAc(b1-2)Man(a1-3)]Man(b1-4)GlcNAc(b1-4)[Fuc(a1-6)]GlcNAc
# In short: as §1
# [18] = target: Gal(b1-3)[Fuc(a1-4)]GlcNAc(b1-6)GalNAc
# In short: as §1
# [19] = target: Gal(b1-4)GlcNAc(b1-3)Gal(b1-4)GlcNAc(b1-2)Man(a1-3)[Gal(b1-4)GlcNAc(b1-3)Gal(b1-4)GlcNAc(b1-2)Man(a1-6)]Man(b1-4)GlcNAc(b1-4)[Fuc(a1-6)]GlcNAc
# In short: as §1
# [20] = target: Gal(b1-4)GlcNAc(b1-3)Gal(b1-4)GlcNAc(b1-2)[Gal(b1-4)GlcNAc(b1-3)Gal(b1-4)GlcNAc(b1-6)]Man(a1-6)[Gal(b1-4)GlcNAc(b1-3)Gal(b1-4)GlcNAc(b1-2)Man(a1-3)]Man(b1-4)GlcNAc(b1-4)GlcNAc
# In short: as §1
# [21] = target: Gal(b1-4)GlcNAc(b1-3)Gal(b1-4)GlcNAc(b1-3)Gal(b1-4)GlcNAc(b1-2)Man(a1-3)[Gal(b1-4)GlcNAc(b1-3)Gal(b1-4)GlcNAc(b1-3)Gal(b1-4)GlcNAc(b1-2)Man(a1-6)]Man(b1-4)GlcNAc(b1-4)GlcNAc
# In short: as §1
binder,measurement,setting,value
PX9961V-pdi-562-26-562 (Parabacteroides distasonis) (protein) EIFSEITTDNYYQNSNNIYAALVNNYAKAFSTGWSDARYFLQEVTADQLMIPTRGKHGYNGGEYVRLHEHKWTVEENFVYNGWAAPFQGIALCNNTLSDFENLDFSTFKLTEETKNEYIAELRALRVWNYMFLIDFFRHVPIVTDIEEVKAQSTPLEVFNFMESELLAILPDLPKNRGVSRFDQAGVASILVRLYLNAEKWIGISKYDECEQMAQAILDGKYGEYSIDPDYRGPFRSGINGYRSKENIMEFAIKKNYFEASWLYNMWMHYQDRYSLDNDWQGWNGGNLAPSRDLYGNLYQDKLGMPFEKFPDGDIRKKAFRVISNDGDYEGFFLMGTQYKFDYEKGYGFTDEVITGTEEYNGKPLVYVDQVGRFSEGETGLAKGSHVIYGEENTGYRLIKFPWLPQSKDLFQMNSIPEIRLAEIYYSLAECKYRSGDKIGAARLLDVVRKRYYKAEDWSKFSYESNISKLTDDEFVDELGREFIGERHRRIDLIRWNRFSEGAWWDKTPDATNQDVFPIPYRALNANPLLKQTTAGF,glycan array binding signal (z-score),[1],-0.58
same,glycan array binding signal (z-score),[2],2.04
same,glycan array binding signal (z-score),[3],-0.54
same,glycan array binding signal (z-score),[4],-0.424
same,glycan array binding signal (z-score),[5],-0.108
same,glycan array binding signal (z-score),[6],-0.228
same,glycan array binding signal (z-score),[7],-0.182
same,glycan array binding signal (z-score),[8],3.45
same,glycan array binding signal (z-score),[9],-0.21
same,glycan array binding signal (z-score),[10],4.28
same,glycan array binding signal (z-score),[11],-0.369
same,glycan array binding signal (z-score),[12],7.22
same,glycan array binding signal (z-score),Fuc(a1-3)GlcNAc,-0.508
same,glycan array binding signal (z-score),[13],0.861
same,glycan array binding signal (z-score),Fuc(a1-4)GlcNAc,-0.596
same,glycan array binding signal (z-score),Fuc(b1-3)GlcNAc,-0.328
same,glycan array binding signal (z-score),Gal(a1-3)Gal,0
same,glycan array binding signal (z-score),[14],2.03
same,glycan array binding signal (z-score),[15],3.94
same,glycan array binding signal (z-score),Gal(a1-3)Gal(b1-4)GlcNAc,0.068
same,glycan array binding signal (z-score),Gal(a1-4)Gal(b1-4)Glc,-0.099
same,glycan array binding signal (z-score),Gal(b1-3)GalNAc,-0.185
same,glycan array binding signal (z-score),[16],5.1
same,glycan array binding signal (z-score),[17],4.46
same,glycan array binding signal (z-score),[18],6.13
same,glycan array binding signal (z-score),[19],4.04
same,glycan array binding signal (z-score),[20],4.58
same,glycan array binding signal (z-score),[21],4.36
